According to PubChem BioAssay AID1224858 (National Center for Advancing Translational Sciences (NCATS), 2016):
Inconclusive results are not listed. Activity calls are given as the source filed them. Calls follow the shape of the dose curve; as a rule, active = well fitted inhibition curve with a large enough effect; inconclusive = small, poorly fitted or top-dose-only effect; inactive = no such curve, though single readings can be large or run the other way.

assay: Confirmation assay for measurement of the activity of small molecule inhibitors on Zika virus induced Caspase-3 activity in human astrocytes; settings: ZIKV-induced caspase-3/7 luminescence, 6 h; series mostly up to 46.1 µM; activity, negative = inhibition: at the top concentration
Text: National Center for Advancing Translational Sciences [NCATS] Johns Hopkins University School of Medicine Florida State University Assay Overview: Increase in the Caspase-3 activity indicates an activation of apoptosis cell death pathway caused by Zika virus infection in certain types of neuronal cells including human neural progenitor cells (hNPCs), astrocytes, and astrocytoma cell line (SNB-19). This cell-based caspase-3 activity assay measures the increased caspase-3 activity in the human astrocytes after a 6-hour Zika virus infection with a luminescence readout. A decrease in the luminescence signal in this assay by small molecule treatment indicates an inhibitory effect of that small molecule on the Zika virus induced caspase-3 activity that may correlate with its effect on reduction of Zika virus caused cell death.
Assay Protocol Summary: The medium for astrocytes contains AM basal medium (ScienCell, Cat.# 1801), AGS (ScienCell, Cat.# 1801), 10% FBS, and 1% Pen/Strep. A Caspase-Glo 3/7 assay kit (catalog number G8092; Promega, Madison, WI) was used to detect caspase-3 activity induced by Zika virus infection in human cells. The reagent mixture was reconstituted as described in the protocol from the manufacturer. Polystyrene tissue culture treated and PDL coated white plates were obtained from Greiner Bio-One (Monroe, NC). Cells were seeded in 384- or 1536-well assay plates and cultured at 37 C with 5% CO2 for 16 to 20 hours. The typical cell seeding density in the 1536-well plate assay is 350 cells/well in 3 ul medium for astrocytes in tissue culture treated plates. Compounds were added to cells and incubated for one hour before addition of ZIKV solution to cells (2 FFU/cell). After incubation at 37 C with 5% CO2 for 6 hours, the reagent mixture of Caspase-Glo 3/7 assay kit was added to each well, followed by incubation at room temperature for 30 minutes. The luminescence intensity of the assay plates was measured using a ViewLux plate reader (PerkinElmer). Data were normalized by using the cell-containing wells without ZIKV as a negative control (0% induction of caspase 3/7 activity) and wells containing ZIKV infected cells (Caspase-3 activity induced) as a positive control (100% induction of caspase 3 activity). The percentage inhibitions of the increased Caspase-3 activity by small molecule inhibitors were then calculated.

Compound	Potency	activity, negative = inhibition
O=c1c2ccccc2[se]n1-c1ccccc1	7.74 µM (active)	–
CC(C)[N+](C)(CCC(C(N)=O)(c1ccccc1)c1ccccc1)C(C)C	–	3.8% (inactive)
O=S(=O)(CC1CS1)c1ccc(Oc2ccccc2)cc1 (stereo not drawn)	–	-16.3% (inactive)
CC(C)[C@H]1C(=O)N[C@H](CO)Cc2c[nH]c3cccc(c23)N1C	–	-6.86% (inactive)
CC(C)N[C@@H]1CCn2c(=O)[nH]c3cccc(c32)[C@@H]1O	–	-6.93% (inactive)
Oc1ccc([C@H]2CNCc3c2ccc(O)c3O)cc1O	–	-21.6% (inactive)
O=C1CCC[C@@H]2[C@H]3CCCN4CCC[C@@H](CN12)[C@@H]34	–	-2.18% (inactive)
O=C(Nc1ccc(Br)cc1)c1cc(Br)cc(Br)c1O	6.15 µM (active)	–
CC(O)CN1CCN(CC(=O)[O-])CCN(CC(=O)[O-])CCN(CC(=O)[O-])CC1.[Gd+3] (stereo not drawn)	–	16.8% (inactive)
COP(=S)(OC)SCN1C(=O)c2ccccc2C1=O	–	11.5% (inactive)
COC1(CS(=O)c2ccccc2)CCN(CCc2c[nH]c3ccc(F)cc23)CC1 (stereo not drawn)	–	21.6% (inactive)
O=C1C=CC[C@@H]2[C@H]3CCCN4CCC[C@@H](CN12)[C@@H]34	–	6.06% (inactive)
Cc1ccc([N+](=O)[O-])[c]2c1[O][Hg]2	7.74 µM (active)	–
